Our source for the outcome and AC50 values is PubChem BioAssay (EPA / NIEHS).

Activity calls are given as the source filed them. Rule for the calls: active = hit-call score of the fitted dose curve at least 0.9, where 1 is the maximum; inactive = score below 0.9.

Heat shock factor protein 1 (Homo sapiens), sequence (Q00613 whole entry, looked up): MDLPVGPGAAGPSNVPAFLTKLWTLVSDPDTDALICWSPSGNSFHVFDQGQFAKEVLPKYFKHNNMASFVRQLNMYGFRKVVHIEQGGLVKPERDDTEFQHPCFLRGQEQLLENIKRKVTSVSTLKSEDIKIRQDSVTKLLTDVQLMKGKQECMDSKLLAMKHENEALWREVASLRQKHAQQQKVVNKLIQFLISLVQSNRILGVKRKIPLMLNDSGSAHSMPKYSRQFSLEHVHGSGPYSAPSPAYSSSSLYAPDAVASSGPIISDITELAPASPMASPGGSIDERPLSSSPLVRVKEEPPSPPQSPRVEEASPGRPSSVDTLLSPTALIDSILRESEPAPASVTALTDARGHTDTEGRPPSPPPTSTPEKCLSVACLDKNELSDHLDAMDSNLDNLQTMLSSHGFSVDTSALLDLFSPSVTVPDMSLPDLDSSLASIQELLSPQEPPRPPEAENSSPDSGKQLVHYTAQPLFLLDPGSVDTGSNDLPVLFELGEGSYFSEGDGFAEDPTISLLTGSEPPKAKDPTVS

The target in this test is Heat shock factor protein 1 (Homo sapiens) (UniProt Q00613). Put plainly: ATG_HSE_CIS: Attagene CIS-FACTORIAL HepG2 Assay for human Heat Shock Transcription Factor 1 (HSE) (AID 2282953). The note with it: HepG2 HSE cis-reporter, Attagene RNA transcription; actives raise or lower the signal. On the procedure:
ATG_CIS is a cell-based, multiplexed-readout assay that uses HepG2, a human liver cell line, with measurements taken at 24 hours after chemical dosing in a 24-well plate.ATG_HSE_CIS is one of 52 assay component(s) measured or calculated from the ATG_CIS assay. It is designed to make measurements of mRNA induction, a form of inducible reporter, as detected with fluorescence intensity signals by Reverse transcription polymerase chain reaction (RT-PCR) and Capillary electrophoresis technology.Data from the assay component ATG_HSE_CIS was analyzed into 1 assay endpoint. This assay endpoint, ATG_HSE_CIS, was analyzed with bidirectional fitting relative to DMSO as the negative control and baseline of activity. Using a type of inducible reporter, measures of mRNA for gain or loss-of-signal activity can be used to understand the reporter gene at the transcription factor-level as they relate to the gene HSF1. Furthermore, this assay endpoint can be referred to as a primary readout, because this assay has produced multiple assay endpoints where this one serves a reporter gene function. To generalize the intended target to other relatable targets, this assay endpoint is annotated to the dna binding intended target family, where the subfamily is heat shock protein.
Human liver HepG2 cells are transiently transfected with multiple reporter transcription units (MRTUs) in 6-well plates using FuGene 6 reagent (Roche; 3 ml FuGene/1 mg DNA). The MRTU constructs are regulated by a cis-regulating element (promoter). […] A major difference between the CIS and TRANS system is that in CIS activities of endogenous TFs are measured, whereas the TRANS assay evaluates changes in activities of exogenous, chimeric NR-Gal4 proteins. […] At the end of 24 hour incubation, total RNA was isolated using TriZol reagent (Invitrogen). The isolated RNA is then reverse-transcribed using oligo(dT) primer and Mo-MLV reverse transcriptase (Invitrogen) with DNAse I (Ambion) treatment for 30 min. The one-tenth of the produced cDNA was amplified by PCR using Taq DNA polymerase (Invitrogen) and two reporter sequence-specific primers. The PCR products were fluorescently labeled by primer extension with 6-arboxyfluorescein (6-FAM) 5'-labeled reporter sequence-specific primer (2 min at 95 C, 20 s at 68 C and 10 min at 72 C) and these products were digested with 5U of HpaI (New England Biolabs) for 2h at 37 C. The fragments were purified using Qiaquick PCR columns (Qiagen), analyzed on an ABI 3130xL genetic analyzer (Applied Biosystems) with peak positions identified by using a set of X-rhodamine (ROX)-labeled MapMarker1000 molecular weight standards (BioVentures). The raw capillary electrophoresis data was processed using Attagraph software (Attagene).
On to `COc1cc2ncnc(Nc3cccc(Cl)c3)c2cc1OC`, for which the compound was classed as inactive.

`O=[N+]([O-])c1cc(C(F)(F)F)ccc1Cl`: the compound was classed as inactive.

Take `C=CC(=O)OCCOCCOCC`: the call was inactive.

As for `O=S(=O)(O)NC1CCCCC1`, the call was inactive.

`C=CC(C)(CCC=C(C)C)OC=O` (stereo not given): the compound was called inactive.

As for `O=C(O)c1cccc(C(F)(F)F)c1`, the compound was classed as inactive.

Broadly, the AC50 is the concentration at which the activity in the assay is half-maximal. With `C#C[C@]1(O)CC[C@H]2[C@@H]3CCC4=Cc5oncc5C[C@]4(C)[C@H]3CC[C@@]21C`, the AC50 was 58.2 µM (active).

`O=[N+]([O-])c1ccc(C=Cc2ccc([N+](=O)[O-])cc2S(=O)(=O)O)c(S(=O)(=O)O)c1`: the call was inactive.

Consider `O=C(O)c1ccc([N+](=O)[O-])cc1`, for which the call was inactive.

On to `NC(=O)Nc1ccc(Cl)cc1`, for which the compound was classed as inactive.

For `CC1(C)[C@H](C(=O)OCc2cccc(Oc3ccccc3)c2)[C@@H]1C=C(Cl)Cl`, the result was inactive.

As to `Cc1ncc([N+](=O)[O-])n1C`, the result was inactive.

In the case of `CCCOCC(C)O` (stereo not given), the compound was classed as inactive.

In the case of `Nc1cc([N+](=O)[O-])ccc1O`, the compound was called inactive.

Regarding `CC(C)(C)C(=O)c1ccccc1`, the result was inactive.

Regarding `OCCOCCOCCOCCO`, the AC50 was 57.2 µM (active).

Take `COCCCOc1ccnc(CS(=O)c2nc3ccccc3[nH]2)c1C` (stereo not given): the AC50 was 152 µM (active).

As to `CCc1ccc(C=O)cc1`, the compound was called inactive.

Turning to `CCC/C=C/C=O`, the compound was classed as inactive.

For `O=P(c1ccccc1)(c1ccccc1)c1ccccc1`, the call was inactive.

Take `CC(C)(C)NC(N)=O`: the call was inactive.

Consider `O=C1NC(=O)c2ccccc21`, for which the call was inactive.

Turning to `COCCOCCOCCOCCOCCO`, the compound was called inactive.

As to `CC1=CCC2C(C1)C2(C)C` (stereo not given), the result was inactive.

Regarding `CCCCCCCCCCN`, the call was inactive.

For the compound `O=Cc1ccc(F)cc1`, the result was inactive.

Turning to `CC(=O)OCCC(C)CC(C)(C)C` (stereo not given), the call was inactive.

Regarding `CSc1nnc(C(C)(C)C)c(=O)[nH]1`, the outcome was inactive.

Turning to `O=Cc1ccc(Cl)c([N+](=O)[O-])c1`, the AC50 was 142 µM (active).

As for `CCn1c2ccccc2c2cc(N)ccc21`, the result was inactive.

Consider `CC(C)OP(=O)(CP(=O)(OC(C)C)OC(C)C)OC(C)C`, for which the compound was classed as inactive.

For the compound `CN(C)c1ccc(O)c2c1C[C@H]1C[C@H]3[C@H](N(C)C)C(=O)C(C(N)=O)=C(O)[C@@]3(O)C(=O)C1=C2O`, the call was inactive.

Regarding `CCC(C)CCCC(C)(C)O` (stereo not given), the compound was called inactive.

Regarding `O=C1OC2(c3cc(Br)c(O)c(Br)c3Oc3c2cc(Br)c(O)c3Br)c2c(Cl)c(Cl)c(Cl)c(Cl)c21`, the compound was called inactive.

Consider `OC1OC[C@@H](O)[C@H](O)[C@H]1O` (stereo not given in full), for which the result was inactive.

On to `CC(CCO)CCCC(C)(C)O` (stereo not given), for which the call was inactive.

On to `CC(=O)O[C@H](CC(=O)[O-])C[N+](C)(C)C`, for which the result was inactive.

For the compound `COc1ccnc(CS(=O)c2nc3cc(OC(F)F)ccc3[nH]2)c1OC` (stereo not given), the outcome was inactive.

Take `CCCC(=O)OCCC(C)CCC=C(C)C` (stereo not given): the result was inactive.

With `N#Cc1nc(Cl)c(Cl)c(Cl)c1Cl`, the AC50 is 5.66 µM (active).
